Data published in PubChem BioAssay AID504327 (National Center for Advancing Translational Sciences (NCATS), 2011).
Several values for one entry are separate records, joined by “and”; a condition that tells them apart may be missing. Identical values can stand only once. The campaign covered roughly 390,000 compounds. About 820 (0.21%) were called active. A call without a number means that no potency is given here. Inconclusive results (about 3%) are left out. The sample holds actives, similar compounds and a random draw of the others, so the mix is not that of the screen. Calls follow the shape of the dose curve; as a rule, active = well fitted inhibition curve with a large enough effect; inconclusive = small, poorly fitted or top-dose-only effect, or another doubt; inactive = no such curve, though single readings can be large or run the other way. More than one record can exist for a structure, and the calls need not agree.

molecular target: Histone acetyltransferase KAT2A (Homo sapiens) (UniProt Q92830); assay: qHTS Assay for Inhibitors of GCN5L2; details: GCN5L2 HAT assay, ThioGlo1 CoA-SH fluorescence; series mostly up to 58.9 µM
Method in brief: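 ThioGlo1-coupled HAT assay: 20nM GCN5L2, 70uM acetyl-CoA, 75uM H3(1-25) peptide, pH 7.5. Fluorescence read at 340/540nm at start and after 20 min at room temperature.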
Potency is read from the fitted curve at half-maximal effect.

Sequence of Histone acetyltransferase KAT2A (Homo sapiens) (Q92830 whole entry, looked up): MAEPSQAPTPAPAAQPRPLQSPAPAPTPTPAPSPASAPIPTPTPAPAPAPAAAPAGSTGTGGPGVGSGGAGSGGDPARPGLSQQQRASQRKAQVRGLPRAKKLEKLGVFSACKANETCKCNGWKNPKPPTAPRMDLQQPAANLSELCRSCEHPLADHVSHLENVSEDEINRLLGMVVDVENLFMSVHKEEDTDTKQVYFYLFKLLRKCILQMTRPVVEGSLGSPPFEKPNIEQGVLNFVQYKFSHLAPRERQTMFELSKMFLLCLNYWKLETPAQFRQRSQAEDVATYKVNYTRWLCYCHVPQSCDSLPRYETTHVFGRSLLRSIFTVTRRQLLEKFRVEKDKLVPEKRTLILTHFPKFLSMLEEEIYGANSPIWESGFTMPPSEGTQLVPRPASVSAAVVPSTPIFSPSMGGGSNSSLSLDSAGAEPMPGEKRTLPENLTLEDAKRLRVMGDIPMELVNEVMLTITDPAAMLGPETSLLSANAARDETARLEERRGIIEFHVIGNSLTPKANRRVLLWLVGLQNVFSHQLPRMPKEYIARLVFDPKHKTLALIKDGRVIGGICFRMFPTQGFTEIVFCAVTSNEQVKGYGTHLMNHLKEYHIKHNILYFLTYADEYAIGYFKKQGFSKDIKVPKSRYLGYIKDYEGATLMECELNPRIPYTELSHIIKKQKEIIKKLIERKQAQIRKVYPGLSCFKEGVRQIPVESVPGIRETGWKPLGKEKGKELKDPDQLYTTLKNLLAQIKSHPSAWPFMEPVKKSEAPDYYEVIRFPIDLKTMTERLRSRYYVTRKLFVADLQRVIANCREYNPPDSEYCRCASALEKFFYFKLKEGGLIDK

Row | Compound | Potency
1 | Cc1c(C(=O)OC(C)C)sc(NC(=O)c2cccnc2)c1C#N | 3.16 µM (active)
2 | H-EHIPA-OH | inactive
3 | C[C@H]1CCC[C@@]2(C)CCCC[C@]12O | inactive
4 | Cc1ccc(C)c(NC(=O)COC(=O)Cn2c(C)csc2=O)c1 | inactive
5 | Cc1ccccc1CSCCNC(=O)c1ccc(N(C)S(=O)(=O)c2ccccc2)cc1 | 2.24 µM (active)
6 | CC(C)c1cnc(NC(=O)Cc2ccccc2)s1 | inactive
7 | O=Cc1c(Nc2ccccc2Cl)nc2ccccn2c1=O | 22.4 µM (active)
8 | O=C(Cc1ccccc1)Nc1c(C(=O)N2CCCCCC2)cnn1-c1ccccc1 | inactive
9 | Cn1cc(-c2nc3cnc(N4CCNCC4)nc3n(CCC#N)c2=O)c2ccccc21 | inactive
10 | O=c1cc(-c2ccc(O)cc2)oc2c([C@@H]3O[C@H](CO)[C@@H](O)[C@H](O)[C@H]3O)c(O)cc(O)c12 | inactive
11 | C=C1/C(=C\C=C2\CCCC3(C)C2CCC3C(C)/C=C/C(O)C2CC2)CC(O)CC1O (centres undefined) | inactive
12 | CCNc1ncc2ncc(=O)n(Cc3cccc(OC)c3)c2n1 | inactive
13 | CC(C)(O)c1ccccc1CC[C@H](SCC1(CC(=O)O)CC1)c1cccc(/C=C/c2ccc3ccc(Cl)cc3n2)c1 | 20 µM (active)
14 | CC1CC[C@@]23CCC4(C)[C@@]5(C)CCC6C(C)(C)C(O)CC[C@@]6(C)C5C=C[C@@]4(OC2=O)C3C1C (some centres undefined) | inactive
15 | CC(CCC(=O)O)C1CCC2C3C(O)C[C@@H]4CC(O)CC[C@@]4(C)C3CC[C@@]12C (some centres undefined) | inactive
16 | O=P(O)(O)C(O)c1ccc2ccccc2c1 (centres undefined) | inactive
17 | Cc1cccc(CNc2cc(-c3ccccc3Cl)ncn2)c1 | inactive
18 | Cc1cc2nn(-c3ccc(Cl)cc3)nc2cc1NC(=O)C(C)C | inactive
19 | CC1(C)OC2CC3C4CCC5=CC(=O)CCC5(C)C4(F)C(O)CC3(C)[C@]2(C(=O)CCl)O1 (some centres undefined) | inactive
20 | COc1ccc(CNc2ncnc3ccc(-c4cccnc4)cc23)c(OC)c1 | inactive
21 | O=C(O)C(O)[C@@](O)(Cc1ccc(O)cc1)C(=O)O (some centres undefined) | inactive
22 | Oc1ccc2c(c1)OCC1c3cc4c(cc3OC21)OCO4 (centres undefined) | inactive

Row | Compound | Potency
23 | CC(C)[C@@H]1NC(=O)[C@H](Cc2ccccc2)NC(=O)[C@@H](CC(=O)O)NC(=O)CNC(=O)[C@H](CCCNC(=N)N)NC1=O | inactive
24 | CCC(CCC(C)C1CCC2C3CC=C4CC(O)CC[C@@]4(C)C3CC[C@@]12C)C(C)C (some centres undefined) | inactive
25 | Cc1ccnc(-n2sc3ccccc3c2=O)n1 | 3.16 µM (active)
26 | O=C(c1cc(C(F)(F)F)cc(C(F)(F)F)c1)N1CCC2(CCCN(c3ccccn3)C2)CC1 | inactive
27 | Cc1csc(-c2nc3ccccc3n2C)n1 | inactive
28 | O=C(Nc1ccccc1)N[C@H]1C[C@H](C(=O)O)Nc2cc(Cl)cc(Cl)c21 | inactive
29 | CC(C)C(NS(=O)(=O)c1ccc(-c2ccc(Br)cc2)cc1)C(=O)O (centres undefined) | inactive
30 | CCCCOC(=O)Cn1c(=O)n(CC(=O)OCCCC)c2cc(C)ccc21 | 31.6 µM (active)
31 | COc1cccc(-c2cc(NCCc3c[nH]c4ccc(OC)cc34)ncn2)c1 | inactive
32 | CC(O)COc1ccccc1 (centres undefined) | inactive
33 | C=CCC1CCC(=O)N2CCCC12 (centres undefined) | inactive
34 | CN1CCN2c3ccccc3Cc3ccccc3[C@@H]2C1 | inactive
35 | O=C(c1ccncc1)N1CCC2(CCCN(C(c3ccccc3)c3ccccc3)C2)CC1 | inactive
36 | Cc1ccccc1NC(=O)c1cnn(-c2ccccc2)c1NC(=O)c1ccco1 | inactive
37 | C[C@@H](O)[C@@H]1NC(=O)[C@H](CCCCN)NC(=O)[C@H](Cc2c[nH]c3ccccc23)NC(=O)[C@H](Cc2ccccc2)NC(=O)[C@H](Cc2ccccc2)NC(=O)[C@H](CC(N)=O)NC(=O)[C@H](CCCCN)NC(=O)[C@@H](NC(=O)[C@@H]2CCCN2)CSSC[C@@H](C(=O)N[C@@H](CCCCN)C(=O)O)NC(=O)[C@H](CO)NC(=O)[C@H](CO)NC(=O)[C@H](Cc2ccccc2)NC1=O | inactive
38 | C=C1C(=CC=C2CCC[C@@]3(C)[C@@H]2CC[C@H]3[C@H](C)CCCC(C)C)C[C@@H](O)C[C@@H]1O | inactive
39 | CC(C)=CCN1CCC2(CCc3ccccc32)CC1 | inactive
40 | CCOC(=O)c1sc(NC(=O)CSc2nc(C)cc(C(F)(F)F)n2)c(C#N)c1C | inactive
41 | CCCCC/C=C\C/C=C\CCCCCCCCCC(=O)O | inactive
42 | OCC(CO)NC1C[C@](O)(CO)[C@@H](O)[C@H](O)[C@H]1O (some centres undefined) | inactive
43 | N#Cc1ccc(CN2CCCC3(CCN(C(=O)c4ccco4)CC3)C2)cc1 | inactive
44 | CCN(c1ccccc1)S(=O)(=O)c1cc(C(=O)NCc2ccccn2)ccc1C | inactive

Row | Compound | Potency
45 | O=C(c1csnn1)N1CCC2(CC1)CN(c1ncccn1)C2 | inactive
46 | COc1ccc2[nH]cc(CCNc3ncnc4ccc(-c5ccc(C(=O)N(C)C)cc5)cc34)c2c1 | inactive
47 | O=c1c(-c2cc(F)cc(F)c2)nc2cnc(Oc3ccccc3)nc2n1C[C@H]1CCCO1 | inactive
48 | CC(O)[C@@H](N)C(=O)O (some centres undefined) | inactive
49 | N#CCCn1c(=O)c(-c2cc(F)cc(F)c2)nc2cnc(Oc3ccccc3)nc21 | inactive
50 | COc1ccccc1-c1nc(NCc2cccs2)c2ccccc2n1 | inactive
51 | COc1cccc(Cn2c(=O)c(-c3cc(F)cc(F)c3)nc3cnc(OC)nc32)c1 | inactive
52 | COc1ccc(NC(=O)COCc2cc(-c3ccco3)on2)cc1 | inactive
53 | COc1cc(OC)cc(C(=O)NC(=S)N2CCN(c3ccc(C(F)(F)F)cc3[N+](=O)[O-])CC2)c1 | 2 µM (active)
54 | COC(=O)N1CCC[C@@]2(CCN(C(=O)NC(C)C)C2)C1 | inactive
55 | CCCCCCn1nnc2sc(-c3ccccc3)cc2c1=O | inactive
56 | Cc1nc2cnc(N3CCNCC3)nc2n(CCc2ccccc2)c1=O | inactive
57 | C#CCCCCCCCCCCCCCCCC(=O)O | inactive and 11.2 µM (active)
58 | O=C(/C=C/c1cccc(F)c1)NC1CC1 | inactive
59 | CCN(Cc1ccncc1)C(=O)[C@@H](CO)c1ccccc1 | inactive
60 | O=C(c1ccco1)N1CCC[C@@]2(CCN(c3ccccc3)C2)C1 | inactive
61 | O=c1c(-c2ccc(F)cc2)nc2cnc(N3CCNCC3)nc2n1Cc1cccs1 | inactive
62 | CS(=O)(=O)N1CCC2(CC1)CN(Cc1ccccc1)C2 | inactive
63 | CC(=O)N(c1ccc2oc(=O)sc2c1)S(=O)(=O)c1ccc(C)cc1 | inactive
64 | CC[C@H](C)[C@H](NC(=O)[C@@H](N)CCC(=O)O)C(=O)N[C@@H](CC(C)C)C(=O)N[C@@H](CC(=O)O)C(=O)N[C@H](C(=O)N1CCC[C@H]1C(=O)N[C@@H](CO)C(=O)N[C@H](C(=O)O)[C@@H](C)O)C(C)C | inactive
